Screens from PubChem BioAssay.
Shown are actives, neighbours in structure and some others; about 2.7% of the full set was active somewhere.
FID counter: compounds displacing fluorescent DNA intercalator, primary screen, artefact control for HCV NS3 helicase inhibitor project, biochemical, FID fluorescence; DNA fluorescent intercalator displacement; inhibition, % at 7.9 µM; 290,000 tested, 0.17% active; AID 1845, 2009; in the data active = inhibition above about 37%;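 also: higher means more ethidium bromide displaced from hairpin DNA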
TMEM16A act: TMEM16A chloride channel activators or potentiators, primary screen, cell-based, HTS; Anoctamin-1 (Mus musculus), Q8BHY3; HEK293 TMEM16A/YFP-H148Q/I152L, iodide quench fluorescence; stronger effect = lower value; B-score at 10 µM; 340,000 tested, 0.3% active;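 active = fluorescence-ratio B-score plate-corrected deviation score at least 3 library SD below zero, with starting fluorescence score within 5 deviations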;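 also: channel opened by trigger with iodide after compound preincubation; score built on the fluorescence ratio of max minus min over baseline; more negative score means more quench and so TMEM16A activation or potentiation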
PREPL inh: PREPL enzyme inhibitors, primary screen, biochemical, fluorescence polarization. Prolyl endopeptidase-like (Homo sapiens), Q4J6C6. recombinant PREPL, fluorescence polarization activity-based probe. inhibition, % at 5.96 µM. 320,000 tested, 0.68% active. AID 2751, 2010; in the data active = inhibition above about 43%
PP5 inh: PP5 phosphatase inhibitors, primary screen, biochemical, fluorescence; Serine/threonine-protein phosphatase 5 (Homo sapiens), P53041; purified PP5c, OMFP substrate fluorescence; 320,000 tested, 0.18% active; inhibition, % at 6.7 µM; AID 1987, 2009;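 active = inhibition above the campaign's mean inhibition across all tested compounds plus 3 SD, cut at about 9.5% in these data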
Target sequence (P53041 whole entry, looked up): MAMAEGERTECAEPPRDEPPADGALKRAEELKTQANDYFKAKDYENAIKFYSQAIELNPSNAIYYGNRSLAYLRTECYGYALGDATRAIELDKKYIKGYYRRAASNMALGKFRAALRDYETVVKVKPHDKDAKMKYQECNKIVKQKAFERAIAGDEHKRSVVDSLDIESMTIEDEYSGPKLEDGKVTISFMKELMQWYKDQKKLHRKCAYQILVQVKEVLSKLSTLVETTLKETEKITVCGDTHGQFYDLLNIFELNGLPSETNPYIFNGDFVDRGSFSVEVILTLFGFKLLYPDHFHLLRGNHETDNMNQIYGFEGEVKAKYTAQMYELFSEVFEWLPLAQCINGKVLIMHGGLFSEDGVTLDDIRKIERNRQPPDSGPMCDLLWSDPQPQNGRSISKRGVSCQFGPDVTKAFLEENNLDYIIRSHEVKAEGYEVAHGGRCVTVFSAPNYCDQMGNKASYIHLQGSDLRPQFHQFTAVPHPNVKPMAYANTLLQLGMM
ANO1 block: TMEM16A chloride channel inhibitors, primary screen, cell-based, HTS; normalized B-score (activity score, 25-100; higher = stronger inhibition) at 10 µM; Anoctamin-1 (Mus musculus), Q8BHY3; 310,000 tested, 1.2% active; HEK293 TMEM16A/YFP iodide influx fluorescence, ionomycin; AID 588511, 2011;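 active = ratio plate-corrected score three or more library SD toward inhibition, starting fluorescence score within five deviations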;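 also: score derived from kinetic fluorescence span divided by baseline fluorescence per well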
PP1 inh: PP1-alpha phosphatase inhibitors, primary screen, counter-screen for PP5 inhibitor project, biochemical, fluorescence, OMFP substrate, single point; purified PP1alpha; inhibition, % at 6.7 µM; 320,000 tested, 0.9% active; AID 2235, 2010;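 active = inhibition above the mean inhibition of all tested compounds plus 3 SD, computed separately for each screening campaign, cut at about 15% in these data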
A number is an active result; 0 = inactive; - = not tested or not shown.

SMILES | FID counter | TMEM16A act | PREPL inh | PP5 inh | ANO1 block | PP1 inh
COc1ccc(C(=O)NC(=S)NNC(=O)[C@H]2C[C@@H]2c2ccccc2)cc1OC | 0 | 0 | 0 | 0 | 0 | 0
CCOC(=O)C1CCN(S(=O)(=O)c2cccc(-c3cn4ccccc4n3)c2)CC1 | 0 | 0 | 0 | 0 | 25 | 0
Clc1cccc(-c2nc(NCCN3CCOCC3)c3ccccc3n2)c1 | 0 | 0 | 0 | 0 | 0 | 0
CCOc1ccc(S(=O)(=O)Nc2cccc(-c3ccc(N4CCCCCC4)nn3)c2)cc1 | 0 | 0 | 0 | 0 | 0 | 0
Cc1ccc(-c2nn(CCC#N)cc2C=C(C#N)C#N)cc1 | 0 | 0 | 0 | 0 | 0 | 0
O=C(Cn1nc(-c2ccccc2)c2ccccc2c1=O)NCC1CCCO1 (stereo unspecified) | 0 | 0 | 0 | 0 | 0 | 0
Cc1ccnc2nc(C(=O)OCC(=O)Nc3ccccc3C(C)(C)C)nn12 | 0 | 0 | 0 | 0 | 0 | 0
Cc1c(C#N)c2ccccc2n1CC(=O)NC(C)c1ccccc1 (stereo unspecified) | 0 | 0 | 0 | 0 | 0 | 0
Cc1ccc(-c2nc(NCCN3CCOCC3)c3ccccc3n2)cc1 | 46 | 0 | 0 | 0 | 0 | 0
O=S(=O)(c1ccc(S(=O)(=O)N(Cc2ccco2)Cc2ccccc2Cl)cc1)N1CCCC1 | 0 | -12 | 0 | 0 | 0 | 0
Cc1[nH]n(-c2ccccc2)c(=O)c1C(C[N+](=O)[O-])c1ccc(Br)cc1 (stereo unspecified) | 0 | 0 | 0 | 0 | 25 | 0
COc1cc(NS(=O)(=O)c2ccc(NC(C)=O)cc2)nc(OC)n1 | 0 | 0 | 0 | 0 | 0 | 0
Cc1ccc(Cn2nnc3c(=O)[nH]c(C4CCN(S(=O)(=O)c5ccc(S(=O)(=O)NC6CC6)cc5)CC4)nc32)cc1 | 0 | 0 | 0 | 0 | 0 | 17
O=c1c2ccccc2nc(COc2ccccc2)n1/N=C/c1cn[nH]c1-c1ccccc1 | 0 | -6.5 | 0 | 0 | 0 | 0
CN(C(=O)COc1ccccc1C(=O)NCCOc1ccccc1)c1ccccc1 | 0 | 0 | 0 | 0 | 25 | 0
CC(C)CN(C(=O)COc1ccc(C(C)(C)C)cc1)C1CCS(=O)(=O)C1 (stereo unspecified) | - | 0 | 0 | 0 | 0 | 0
CCCCNS(=O)(=O)c1ccc2nc(SCC(=O)Nc3sccc3C#N)[nH]c2c1 | 0 | 0 | 0 | 0 | 100 | 0
O=C1CC(c2ccc(O)cc2)Oc2cc(O)cc(O)c21 (stereo unspecified) | 0 | 0 | 0 | 0 | 0 | 0
CC(C)Nc1nc(NC(C)C)nc(N(C)C(N)=O)n1 | 0 | 0 | 0 | 0 | 0 | 0
O=C(c1cccc(S(=O)(=O)Nc2ccccc2Cl)c1)N1CCCCCC1 | - | 0 | 0 | 0 | 0 | 0
C=CCn1cc(CN2CCC(C(=O)Nc3cccc(-c4cccc(Cl)c4)c3)CC2)c(C)n1 | 40.8 | 0 | 0 | 0 | 0 | 0
O=C(CCc1nc(-c2ccccc2)c(-c2ccccc2)o1)OCc1ccc(Cl)cc1 | 0 | -5.53 | 0 | 0 | 0 | 0
CC(O)CNCCNCc1cccs1 (stereo unspecified) | 0 | 0 | 0 | 0 | 0 | 0
Cc1cc(NCCN2CCOCC2)c2ccc3ccccc3c2n1 | 47 | 0 | 0 | 0 | 0 | 0
Cc1ccc(N2CC(C(=O)N/N=C/c3c(F)cccc3Cl)CC2=O)cc1 (stereo unspecified) | 0 | 0 | 0 | 0 | 0 | 0
Fc1cccc(NC(=S)NCc2cccnc2)c1 | 0 | 0 | 0 | 0 | 0 | 0
Cc1ccc(S(=O)(=O)Cc2ccc(C(=O)N3CCN(c4ccccn4)CC3)o2)cc1 | 0 | 0 | 0 | 0 | 0 | 0
CSc1ccc(/C=C/C(=O)OCC(=O)NC2CCS(=O)(=O)C2)cc1 (stereo unspecified) | - | 0 | 0 | 0 | - | 0
O=[N+]([O-])c1cc(C(F)(F)F)ccc1NCCNC(=S)Nc1ccc(Cl)cc1 | 0 | 0 | 0 | 0 | 100 | 0
